The values below come from PubChem BioAssay (EPA / NIEHS).

Molecules are shown by their SMILES. The source holds several records for some structures; these can differ, active in one and inactive in another. Calls of active or inactive are those of the source. The calls were made as follows: active = hit-call score of the fitted dose curve at least 0.9, where 1 is the maximum; inactive = score below 0.9.

Experiment [1] can be described thus: ATG_GLI_CIS: Attagene CIS-FACTORIAL HepG2 Assay for human Zinc Finger Protein GLI1 (AID 2282945). The settings on record: HepG2, Attagene cis-factorial reporter mRNA, GLI element; actives raise or lower the signal. Put shortly:
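Bidirectional curve fits relative to DMSO, using reporter mRNA levels from RT-PCR plus capillary electrophoresis. Cells were HepG2 transiently carrying cis-regulated reporter constructs, harvested 24 h after dosing.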

In experiment [2] the target is Bile acid receptor (Homo sapiens) (UniProt Q96RI1). The experiment is described as follows: ATG_IR1_CIS: Attagene CIS-FACTORIAL HepG2 Assay for human Nuclear Receptor Subfamily 1 Group H Member 4 (NR1H4), IR1 submotif (AID 2282946). The conditions noted are these: IR1 reporter transcription, actives raise or lower the signal. Put shortly: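 Cells (human HepG2) carry transiently transfected cis-promoter reporter transcription units. Compounds are incubated 24 h, total RNA is reverse-transcribed and amplified, and labelled fragments are resolved by capillary electrophoresis. Curves use DMSO as baseline.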
Sequence of Bile acid receptor (Homo sapiens) (Q96RI1 whole entry, looked up, the tested form may be a part): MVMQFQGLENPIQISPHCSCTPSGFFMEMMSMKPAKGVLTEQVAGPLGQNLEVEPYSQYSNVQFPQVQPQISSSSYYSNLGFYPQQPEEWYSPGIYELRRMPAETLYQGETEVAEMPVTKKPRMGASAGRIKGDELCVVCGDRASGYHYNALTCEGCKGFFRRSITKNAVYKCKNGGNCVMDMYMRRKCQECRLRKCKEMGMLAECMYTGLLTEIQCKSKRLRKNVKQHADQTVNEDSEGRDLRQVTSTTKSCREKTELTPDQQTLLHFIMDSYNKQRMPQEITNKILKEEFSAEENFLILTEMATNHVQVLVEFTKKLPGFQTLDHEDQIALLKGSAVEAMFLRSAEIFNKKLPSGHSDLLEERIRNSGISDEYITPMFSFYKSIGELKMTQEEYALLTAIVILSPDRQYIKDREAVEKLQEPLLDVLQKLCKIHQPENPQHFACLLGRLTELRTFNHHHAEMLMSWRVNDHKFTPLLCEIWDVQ

Experiment [3] can be described thus: ATG_GRE_CIS: Attagene CIS-FACTORIAL HepG2 Assay for human Glucocorticoid Response Elements (GRE) (AID 2282947). The settings on record: HepG2 GRE cis-reporter, Attagene multiplex mRNA; actives raise or lower the signal. The method in brief: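 Transient MRTU transfection of human HepG2 liver cells; cis-regulated reporters report endogenous factors. 24 h dosing → RNA isolation → RT-PCR → 6-FAM primer extension → HpaI cut → CE fragment analysis. Bidirectional fit, DMSO negative control.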

A short description of experiment [4]: ATG_ISRE_CIS: Attagene CIS-FACTORIAL HepG2 Assay for human Interferon Regulatory Factor 1 (IRF1) binding to an Interferon-Stimulated Response Element (ISRE) (AID 2282948). The settings on record: HepG2 ISRE cis-reporter (Attagene), mRNA transcription readout; actives raise or lower the signal. Put shortly:
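Quantitation relies on labelled RT-PCR fragments separated by capillary electrophoresis. Human HepG2 cells bearing cis-promoter reporter constructs were treated 24 h; DMSO served as baseline for bidirectional fitting.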

Experiment [5] in a line: ATG_M_32_CIS: Attagene CIS-FACTORIAL HepG2 Assay for M32 Transcription Factor (Internal Marker) (AID 2282949).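 Also: background control marker of the multiplexed CIS panel rather than a real target.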 The conditions noted are these: HepG2 Attagene cis-factorial M32 reporter, mRNA; actives raise or lower the signal. The method in brief: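 HepG2 cells transiently transfected with multiplexed cis-regulated reporter units, dosed 24 h. Reporter mRNA quantified by RT-PCR, 6-FAM labelling, HpaI digestion and capillary electrophoresis; bidirectional fit vs DMSO.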

Experiment [6] can be described thus: ATG_M_06_CIS: Attagene CIS-FACTORIAL HepG2 Assay for M06 Transcription Factor (Internal Marker) (AID 2282950). The settings on record: HepG2 Attagene CIS-FACTORIAL M06 internal marker reporter; actives raise or lower the signal. Put shortly: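 Fluorescence-labelled RT-PCR products from cis-promoter reporter units, cut with HpaI and resolved by capillary electrophoresis, give the signal. Cells are human HepG2, dosed for 24 h. Serves as background control, fitted relative to DMSO.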

The target in experiment [7] is Hypoxia-inducible factor 1-alpha (Homo sapiens) (UniProt Q16665). The experiment is described as follows: ATG_HIF1a_CIS: Attagene CIS-FACTORIAL HepG2 Assay for human Hypoxia Inducible Factor 1 (HIF1A) (AID 2282951). The conditions noted are these: HepG2 Attagene cis-factorial HIF1a reporter transcription; actives raise or lower the signal. Put shortly: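 RT-PCR/capillary electrophoresis fluorescence readout of reporter transcripts from endogenous-TF-driven cis elements in transfected HepG2 cells, 24 h exposure; activity fitted in both directions against DMSO controls.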
Sequence of Hypoxia-inducible factor 1-alpha (Homo sapiens) (Q16665 whole entry, looked up): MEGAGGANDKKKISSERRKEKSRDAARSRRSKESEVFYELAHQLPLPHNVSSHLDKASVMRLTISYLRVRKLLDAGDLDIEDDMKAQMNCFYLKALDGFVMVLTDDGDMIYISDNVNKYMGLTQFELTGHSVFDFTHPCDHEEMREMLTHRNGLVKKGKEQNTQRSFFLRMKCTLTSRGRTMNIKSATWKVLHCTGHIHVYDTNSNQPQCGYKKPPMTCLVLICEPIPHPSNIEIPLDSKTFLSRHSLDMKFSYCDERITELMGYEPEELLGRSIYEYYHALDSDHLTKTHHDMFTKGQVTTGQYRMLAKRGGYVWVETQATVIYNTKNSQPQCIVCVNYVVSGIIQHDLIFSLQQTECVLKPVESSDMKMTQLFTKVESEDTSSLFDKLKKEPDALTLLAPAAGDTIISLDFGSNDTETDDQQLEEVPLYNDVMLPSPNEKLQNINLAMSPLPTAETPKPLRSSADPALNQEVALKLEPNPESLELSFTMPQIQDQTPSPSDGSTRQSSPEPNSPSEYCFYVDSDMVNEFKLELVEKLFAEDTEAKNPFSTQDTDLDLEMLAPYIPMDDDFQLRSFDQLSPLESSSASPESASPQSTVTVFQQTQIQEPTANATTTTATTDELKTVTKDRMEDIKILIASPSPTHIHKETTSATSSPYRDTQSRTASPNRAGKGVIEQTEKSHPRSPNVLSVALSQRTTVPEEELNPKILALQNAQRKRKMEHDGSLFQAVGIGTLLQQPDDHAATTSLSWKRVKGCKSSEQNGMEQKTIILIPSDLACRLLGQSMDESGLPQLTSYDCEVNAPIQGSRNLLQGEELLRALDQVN

The target in experiment [8] is Hepatocyte nuclear factor 6 (Homo sapiens) (UniProt Q9UBC0). Briefly: ATG_HNF6_CIS: Attagene CIS-FACTORIAL HepG2 Assay for human Hepatocyte Nuclear Factor 6 (HNF6) (AID 2282952). The conditions noted are these: HepG2 Attagene cis-factorial HNF6 reporter transcription; actives raise or lower the signal. Put shortly: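 Reporter mRNA induction or loss in HepG2 after 24 h exposure; transient cis-MRTU transfection; fragments quantified by capillary electrophoresis; bidirectional analysis, DMSO as negative control.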
Sequence of Hepatocyte nuclear factor 6 (Homo sapiens) (Q9UBC0 whole entry, looked up, the tested form may be a part): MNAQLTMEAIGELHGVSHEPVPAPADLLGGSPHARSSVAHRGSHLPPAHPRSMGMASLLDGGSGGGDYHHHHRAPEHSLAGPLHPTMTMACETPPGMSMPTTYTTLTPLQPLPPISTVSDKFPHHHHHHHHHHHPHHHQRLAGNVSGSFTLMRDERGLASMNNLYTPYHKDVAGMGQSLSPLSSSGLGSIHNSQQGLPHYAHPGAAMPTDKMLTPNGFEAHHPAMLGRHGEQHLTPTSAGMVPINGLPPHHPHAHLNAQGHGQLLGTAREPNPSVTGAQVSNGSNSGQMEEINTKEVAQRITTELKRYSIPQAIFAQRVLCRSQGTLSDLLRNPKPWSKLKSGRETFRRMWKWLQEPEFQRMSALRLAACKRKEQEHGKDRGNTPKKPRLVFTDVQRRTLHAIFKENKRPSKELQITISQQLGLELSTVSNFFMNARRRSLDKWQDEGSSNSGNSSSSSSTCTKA

Experiment [9] has as its target Heat shock factor protein 1 (Homo sapiens) (UniProt Q00613). The experiment is described as follows: ATG_HSE_CIS: Attagene CIS-FACTORIAL HepG2 Assay for human Heat Shock Transcription Factor 1 (HSE) (AID 2282953). The conditions noted are these: HepG2 HSE cis-reporter, Attagene RNA transcription; actives raise or lower the signal. Put shortly:
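After a 24 h incubation with test chemical, transfected HepG2 cells were harvested for RNA; reporter transcripts were measured by RT-PCR and capillary electrophoresis. Values reflect gain or loss of signal relative to DMSO.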

Experiment [10] is described as follows: ATG_MRE_CIS: Attagene CIS-FACTORIAL HepG2 Assay for human Metal Responsive Element (MRE) (AID 2282954). The settings on record: HepG2 MRE cis-reporter transcription, Attagene multiplex; actives raise or lower the signal. The method in brief:
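Transient MRTU transfection of HepG2 (FuGene 6); 24 h dosing; total RNA → oligo(dT) RT, PCR, 6-FAM primer extension, HpaI cut, CE. Bidirectional fit vs DMSO.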

Sequence of Heat shock factor protein 1 (Homo sapiens) (Q00613 whole entry, looked up): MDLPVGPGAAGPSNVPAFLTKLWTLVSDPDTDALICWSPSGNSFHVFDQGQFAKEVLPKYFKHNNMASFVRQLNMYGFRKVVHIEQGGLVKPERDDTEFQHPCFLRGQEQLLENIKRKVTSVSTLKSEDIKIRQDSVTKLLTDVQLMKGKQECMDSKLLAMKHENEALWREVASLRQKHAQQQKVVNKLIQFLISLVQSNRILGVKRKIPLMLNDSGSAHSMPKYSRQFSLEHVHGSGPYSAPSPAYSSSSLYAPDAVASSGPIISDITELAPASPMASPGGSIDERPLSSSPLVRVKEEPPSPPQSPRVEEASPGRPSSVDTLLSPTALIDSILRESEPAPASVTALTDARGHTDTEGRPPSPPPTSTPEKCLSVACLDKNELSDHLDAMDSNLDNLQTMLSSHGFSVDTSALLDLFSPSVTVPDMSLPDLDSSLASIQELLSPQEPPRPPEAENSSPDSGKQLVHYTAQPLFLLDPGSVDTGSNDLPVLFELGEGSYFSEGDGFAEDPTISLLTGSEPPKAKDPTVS

Take `C/C(=N\NC(=O)Nc1cc(F)cc(F)c1)c1ncccc1C(=O)O`: the compound was called inactive in [1], in experiment [2], in [3], in [4], in experiment [5] and in experiment [6]. Also, the result in [7], in [8], in experiment [9] and in experiment [10] was inactive.
As to `O=S(=O)(F)C(F)(F)C(F)(F)C(F)(F)C(F)(F)C(F)(F)C(F)(F)C(F)(F)C(F)(F)F`, the outcome in experiment [1], in [2], in [3], in [4], in experiment [5] and in experiment [6] was inactive. For the same compound, the result in experiment [7], in [8], in [9] and in experiment [10] was inactive.
Turning to `N#Cc1c(-c2ccc(Cl)cc2)[nH]c(C(F)(F)F)c1Br`, the result in experiment [1], in experiment [2], in [3], in experiment [5], in [6] and in [7] was inactive. In [8], the outcome was inactive. The figures for the AC50 in [4], in [9] and in [10] were 1 µM (active), 47.3 µM (active) and 0.956 µM (active), respectively.
As to `CCOP(=S)(OCC)SCn1nnc2ccccc2c1=O`, the compound was called inactive in [1], in experiment [2], in experiment [3], in experiment [4], in experiment [5] and in experiment [6]. The outcome in experiment [7] and in [8] was inactive. The AC50 in experiment [9] is 166 µM (active); in experiment [10] it was 78.5 µM (active).
With `COC(=O)C(F)(F)C(F)(F)OC(F)(C(F)(F)F)C(F)(F)OC(F)=C(F)F` (centres undefined), the call in [1], in [2], in experiment [3], in experiment [4], in experiment [5] and in experiment [6] was inactive. Moreover, the compound was called inactive in experiment [7], in [8], in experiment [9] and in experiment [10].
On to `CC(=O)c1ccc(-c2ccccc2)cc1`, for which the result in experiment [1], in experiment [2], in experiment [3], in experiment [4], in experiment [5] and in experiment [6] was inactive. The compound was called inactive in [7], in experiment [8], in experiment [9] and in [10].
On to `OCC(F)(F)OC(F)(F)C(F)(F)OC(F)(F)C(F)(F)OC(F)(F)F`, for which the result in experiment [1], in experiment [2], in experiment [3], in experiment [4], in experiment [5] and in experiment [6] was inactive. Further, the result in experiment [8] and in [10] was inactive. Also, the values for the AC50 in experiment [4] and in [10] were 90 µM (active) and 75.7 µM (active), respectively.
In the case of `CCOP(=S)(NC(C)C)Oc1ccccc1C(=O)OC(C)C` (centres undefined), the outcome in [1], in experiment [3], in experiment [5], in [6], in experiment [7] and in [8] was inactive. Besides, the compound was called inactive in experiment [9]. Moreover, the AC50 in [2] was 26.5 µM (active); in experiment [4], 41.7 µM (active); in [10], 59.9 µM (active).
Regarding `O=NN1CCCC1`, the outcome in [1], in [2], in [3], in experiment [4], in experiment [5] and in experiment [6] was inactive. The compound was classed as inactive in experiment [7], in [8], in experiment [9] and in experiment [10].
As to `N#C/C=C/c1ccccc1`, the call in [1], in experiment [2], in [3], in [4], in experiment [5] and in experiment [6] was inactive. The result in [7], in experiment [8], in [9] and in [10] was inactive.
With `N#Cc1ccc(O)cc1`, the compound was classed as inactive in experiment [1], in [2], in experiment [3], in experiment [4], in experiment [5] and in experiment [6]. Further, the compound was classed as inactive in experiment [7], in [8], in [9] and in experiment [10].
Consider `O=C(O)C=CC(F)(C(F)(F)F)C(F)(F)F`, for which the result in experiment [1], in experiment [2], in [3], in experiment [4], in [5] and in experiment [6] was inactive. The compound was called inactive in experiment [7], in experiment [8], in experiment [9] and in experiment [10].
As for `O=c1[nH]c2ccccc2c(=O)o1`, the outcome in [1], in [2], in experiment [3], in experiment [4], in [5] and in experiment [6] was inactive. Also, the call in experiment [7], in [8], in [9] and in experiment [10] was inactive.
In the case of `O=S1(=O)OCC2C(CO1)C1(Cl)C(Cl)=C(Cl)C2(Cl)C1(Cl)Cl` (centres undefined), the AC50 is 186 µM (active) in experiment [1], 100 µM (active) in experiment [4], 142 µM (active) in experiment [9] and 163 µM (active) in experiment [10]. The outcome in [2], in experiment [3], in experiment [5], in experiment [6], in experiment [7] and in experiment [8] was inactive.
For the compound `CCOP(=O)(O)C(N)=O`, the compound was classed as inactive in experiment [1], in experiment [2], in experiment [3], in experiment [4], in experiment [5] and in [6]. The result in [7], in experiment [8], in [9] and in experiment [10] was inactive.
Turning to `Oc1ccccc1Br`, the call in experiment [1], in experiment [2], in experiment [3], in experiment [4], in [5] and in experiment [6] was inactive. Moreover, the outcome in experiment [7], in experiment [8], in [9] and in [10] was inactive.
Take `NC(=O)C(F)(F)C(F)(F)F`: the compound was called inactive in experiment [1], in experiment [2], in [3], in [4], in [5] and in experiment [6]. Also, the compound was called inactive in [7], in experiment [8], in experiment [9] and in experiment [10].
Regarding `Cc1ccc2c(c1N)C(=O)c1ccccc1C2=O`, the result in experiment [1], in experiment [2], in [3], in [4], in experiment [5] and in [6] was inactive. In addition, the compound was classed as inactive in experiment [7], in experiment [8], in experiment [9] and in [10].
On to `CCN(CC)c1ccccc1`, for which the compound was classed as inactive in experiment [1], in experiment [2], in experiment [3], in experiment [4], in experiment [5] and in [6]. The compound was classed as inactive in experiment [7], in [8], in experiment [9] and in experiment [10].
Regarding `CCOP(=S)(S)OCC`, the compound was called inactive in experiment [1], in [2], in experiment [3], in experiment [4], in experiment [5] and in experiment [6]. Besides, the compound was classed as inactive in [7], in experiment [8] and in experiment [10]. The AC50 in experiment [9] is 157 µM (active).
Consider `Cc1ccc(N)cc1N`, for which the outcome in experiment [1], in experiment [2], in experiment [3], in [4], in experiment [5] and in experiment [6] was inactive. Besides, the outcome in experiment [7], in experiment [8] and in experiment [10] was inactive.
As for `C=CC(=O)OCC(F)(F)C(F)F`, the compound was classed as inactive in [1], in [2], in [3], in experiment [5], in experiment [6] and in experiment [7]. Besides, the compound was called inactive in [8] and in experiment [9]. In addition, the AC50 was 150 µM (active) in experiment [4] and 117 µM (active) in experiment [10].
Consider `FC(F)(F)C(F)(C(F)(F)F)C(F)(F)C(F)(F)CC1CO1` (centres undefined), for which the outcome in [1], in experiment [2], in [3], in experiment [4], in experiment [5] and in experiment [6] was inactive. Moreover, the compound was called inactive in experiment [7], in [8], in [9] and in experiment [10].
Consider `CC(C)CBr`, for which the compound was called inactive in experiment [1], in [2], in experiment [3], in experiment [4], in [5] and in experiment [6]. Moreover, the compound was called inactive in experiment [7], in experiment [8], in [9] and in experiment [10].
